Laboratory results: PubChem BioAssay AID449739 (Vanderbilt High Throughput Screening Facility, 2010)
About 4,200 (4.2%) of roughly 100,000 compounds were called active. The list comes from a sample in which actives are over-represented; it also holds similar structures and randomly drawn compounds. Unmarked numbers belong to inactive results.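 The calls were made as follows: active = single-dose well whose peak fluorescence ratio is a statistical outlier from its plate by either plate-standardised score or position-corrected B-score; inactive = the rest.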

The compounds below were run against Voltage-dependent T-type calcium channel subunit alpha-1H (Homo sapiens) (UniProt O95180) (assay: Cav3.2 calcium influx blockers – cell-based, Fluo-4 calcium fluorescence, FDSS, MLSMR library, primary screen (AID 449739)). Conditions: Cav3.2-expressing cells, at 10 µM, active compounds read low.
Sequence of Voltage-dependent T-type calcium channel subunit alpha-1H (Homo sapiens) (O95180 whole entry, looked up): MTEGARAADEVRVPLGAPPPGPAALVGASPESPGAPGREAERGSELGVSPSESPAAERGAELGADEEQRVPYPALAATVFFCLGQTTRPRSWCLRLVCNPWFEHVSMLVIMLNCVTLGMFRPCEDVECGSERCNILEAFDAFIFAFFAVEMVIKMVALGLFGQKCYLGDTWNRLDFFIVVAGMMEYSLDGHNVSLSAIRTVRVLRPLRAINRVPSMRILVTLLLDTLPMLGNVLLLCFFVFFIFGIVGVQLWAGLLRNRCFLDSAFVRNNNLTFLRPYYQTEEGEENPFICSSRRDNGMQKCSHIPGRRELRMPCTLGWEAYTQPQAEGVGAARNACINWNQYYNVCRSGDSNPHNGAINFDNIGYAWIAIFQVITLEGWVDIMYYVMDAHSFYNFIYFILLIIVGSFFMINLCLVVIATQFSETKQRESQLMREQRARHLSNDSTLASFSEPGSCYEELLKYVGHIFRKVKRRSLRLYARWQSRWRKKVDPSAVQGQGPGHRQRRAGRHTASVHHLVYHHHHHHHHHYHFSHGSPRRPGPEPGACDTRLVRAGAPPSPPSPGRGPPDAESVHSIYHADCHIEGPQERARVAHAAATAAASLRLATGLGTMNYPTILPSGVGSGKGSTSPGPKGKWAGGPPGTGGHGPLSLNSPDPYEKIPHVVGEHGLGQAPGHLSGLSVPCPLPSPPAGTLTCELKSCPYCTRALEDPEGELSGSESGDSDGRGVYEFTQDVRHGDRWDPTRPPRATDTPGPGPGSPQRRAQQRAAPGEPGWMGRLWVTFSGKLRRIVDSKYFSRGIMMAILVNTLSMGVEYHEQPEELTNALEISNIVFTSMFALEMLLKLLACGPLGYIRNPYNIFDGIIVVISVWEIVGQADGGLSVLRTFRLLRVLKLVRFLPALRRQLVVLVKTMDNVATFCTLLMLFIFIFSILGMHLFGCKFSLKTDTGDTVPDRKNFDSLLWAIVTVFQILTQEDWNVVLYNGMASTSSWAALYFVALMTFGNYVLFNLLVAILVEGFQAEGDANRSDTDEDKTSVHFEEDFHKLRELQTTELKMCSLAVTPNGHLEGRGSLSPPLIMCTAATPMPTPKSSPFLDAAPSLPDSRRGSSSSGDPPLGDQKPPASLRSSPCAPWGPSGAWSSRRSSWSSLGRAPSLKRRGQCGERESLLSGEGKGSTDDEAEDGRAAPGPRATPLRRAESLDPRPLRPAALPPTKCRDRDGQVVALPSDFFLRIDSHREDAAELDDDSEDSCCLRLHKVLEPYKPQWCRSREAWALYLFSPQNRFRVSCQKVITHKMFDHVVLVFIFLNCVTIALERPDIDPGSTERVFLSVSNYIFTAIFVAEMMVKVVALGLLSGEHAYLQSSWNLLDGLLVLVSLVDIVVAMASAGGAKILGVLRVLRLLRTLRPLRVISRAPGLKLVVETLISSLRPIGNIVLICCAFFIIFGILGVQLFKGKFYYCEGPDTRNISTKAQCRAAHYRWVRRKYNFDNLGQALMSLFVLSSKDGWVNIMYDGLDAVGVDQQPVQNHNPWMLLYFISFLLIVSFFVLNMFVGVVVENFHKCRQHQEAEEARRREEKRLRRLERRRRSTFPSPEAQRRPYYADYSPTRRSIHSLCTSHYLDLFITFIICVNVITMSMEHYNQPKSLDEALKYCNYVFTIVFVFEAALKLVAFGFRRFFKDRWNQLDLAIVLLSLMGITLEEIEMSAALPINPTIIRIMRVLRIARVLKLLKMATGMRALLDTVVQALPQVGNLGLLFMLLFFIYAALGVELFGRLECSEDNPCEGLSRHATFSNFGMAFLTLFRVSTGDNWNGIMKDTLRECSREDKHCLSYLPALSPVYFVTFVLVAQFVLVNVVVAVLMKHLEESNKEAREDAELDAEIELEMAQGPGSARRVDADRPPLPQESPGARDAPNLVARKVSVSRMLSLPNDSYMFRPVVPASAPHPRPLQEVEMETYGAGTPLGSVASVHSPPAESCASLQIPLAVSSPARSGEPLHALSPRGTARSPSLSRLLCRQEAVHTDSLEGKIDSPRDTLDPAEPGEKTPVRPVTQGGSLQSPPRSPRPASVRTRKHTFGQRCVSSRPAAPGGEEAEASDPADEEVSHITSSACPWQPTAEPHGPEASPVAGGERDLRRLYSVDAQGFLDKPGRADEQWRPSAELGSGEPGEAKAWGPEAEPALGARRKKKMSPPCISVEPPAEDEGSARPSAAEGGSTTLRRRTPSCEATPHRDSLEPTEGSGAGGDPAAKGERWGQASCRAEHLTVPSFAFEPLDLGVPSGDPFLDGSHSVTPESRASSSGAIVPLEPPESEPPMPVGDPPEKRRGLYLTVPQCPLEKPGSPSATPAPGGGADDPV

Compound | B-score
N#CC1=C(N)Oc2c(sc3ccccc23)C1c1ccco1 (stereo unspecified) | -4.64 (active)
NC(=O)C1=C[C@@H](c2ccc3c(c2)OCO3)C[C@@H](OCCCCO)O1 | 0.476
CN(C)/C=C(\C#N)C(=O)c1cccnc1Oc1ccc(F)cc1F | 0.526
Cc1cc(C)cc(N(CC(=O)N2CC=C(c3ccccc3)CC2)S(=O)(=O)c2c(C)noc2C)c1 | -4.03 (active)
CC1C/C(=N/NC(=O)c2cccs2)CC(C)(C)C1 (stereo unspecified) | 0.092
COc1ccc(CCNC(=O)C2CCN(c3nn4c(=O)cc(C)nc4s3)CC2)cc1OC | 0.351
CCCC(=O)NC(Nc1ccccc1OC)C(Cl)(Cl)Cl (stereo unspecified) | 0.143
COCCOCCn1cnc2ccccc21 | 0.734
CCO[C@H]1OC(C(=O)N2CCN(Cc3ccccc3)CC2)=C[C@@H](c2cn(C(C)=O)c3ccccc23)[C@@H]1CCCO | -1.16
O=C(COc1ccc2c(C(F)(F)F)cc(=O)oc2c1)Nc1ccc2c(c1)OCCO2 | -0.232
C=C(Br)Cn1c(CCCC)nc2ccccc21 | -3.88 (active)
C[C@H](NC(=O)c1nc[nH]c1C(=O)N[C@@H](C)C(=O)OC(C)(C)C)C(=O)OC(C)(C)C | 0.275
Cc1ccc(NC(=O)c2nc[nH]c2C(=O)N[C@@H](CCCCNC(=O)OC(C)(C)C)C(=O)OC(C)(C)C)cc1 | -0.574
CCN1CCN(C(=O)/C=C\C(=O)O)CC1 | -0.00536
CCOC(=O)c1sc(NC(=O)CSc2nc3c(c(=O)n2-c2ccccc2)SCC3)c(C(=O)OCC)c1C | -0.157
O=C(NC(Nc1nc2ccc([N+](=O)[O-])cc2s1)(C(F)(F)F)C(F)(F)F)c1ccccc1 | -8.17 (active)
Fc1ccc(-c2nnc(CSc3nnc(-c4ccc5c(c4)OCO5)o3)o2)cc1 | -0.34
COc1ccc(CCN(C)C(=O)C2CCCN(Cc3ccc(OC)c(OC)c3)C2)cc1OC (stereo unspecified) | -0.0096
C=CCn1c(SCC(=O)Nc2nc3ccccc3s2)nnc1-c1ccccc1O | -5.9 (active)
CCOC(=O)C1=C(CSc2nccn2C)NC(=O)NC1c1ccc(OC)cc1 (stereo unspecified) | 0.905
CCOC(=O)C1Nc2ccc(C(F)(F)F)cc2C2C=CCC12 (stereo unspecified) | -0.137
CCOC(=O)CN1C(=O)C(=O)c2cc(C)ccc21 | 0.0584
CCCCn1c(CCCNC(=O)CC)nc2ccccc21 | 1.14

Compound | B-score
Cc1n[nH]c(=S)n1/N=C/c1ccc(Br)o1 | 0.825
CC(=O)c1nn(-c2cccc(Br)c2)cc1C(=O)c1cccc2ccccc12 | -4.57 (active)
CCCCOC(=O)Cn1c(=N)n(CCN(CC)CC)c2ccccc21 | 0.824
COc1ccccc1N(C)S(=O)(=O)c1ccc(C(=O)N2CCC(C(N)=O)CC2)cc1 | -0.0467
CC(C)(CCl)C(=O)Nc1ccc(Sc2ccc(F)cc2)cc1 | -7.91 (active)
CC(C)(C)n1nnnc1C(c1ccc(Cl)cc1)N1CCSCC1 (stereo unspecified) | -2.81 (active)
COc1ccccc1N1CCN(CCCCOc2ccc(F)cc2)CC1 | -5.88 (active)
COc1cccc(NC(=O)c2ccccc2SC)c1 | 0.424
Cc1ccc(-n2c(C)cc(/C=C(\C#N)C(=O)NCC3CCCO3)c2C)cc1 (stereo unspecified) | -1.95
CCO[C@H]1OC(C(=O)Nc2ccccc2)=C[C@@H](C2CC2)[C@@H]1CCCO | 0.964
CCC(=O)Nc1cccc(C2=NOC3(C2)C[C@@H](C(N)=O)N(C(=O)c2cc([N+](=O)[O-])cc([N+](=O)[O-])c2C)C3)c1 (stereo partly specified) | 0.296
COC(=O)c1nc(NC(=O)c2ccc(Cl)cc2)n[nH]1 | 1.01
CC(=O)c1sc(NC(=O)c2cccc3ccccc23)nc1C | -0.12
CCCc1[nH]nc2c1C(c1c(C)nn(-c3ccccc3)c1Cl)C(C#N)=C(N)O2 (stereo unspecified) | -4.44 (active)
O=C(NCc1ccccc1)C1=C[C@@H](c2ccccc2)C[C@@H](OCCCCO)O1 | 0.00916
CSc1cccc(NC(=O)CSc2ccccc2)c1 | -6.09 (active)
O=C(CSc1nnc(-c2ccco2)n1Cc1ccccc1)NC(=O)NCc1ccco1 | -1.76
COc1ccc(C(=O)Nc2nc(-c3ccc(OC)cc3)c(-c3ccc([N+](=O)[O-])cc3)s2)cc1 | -2.13
CCOc1ccc2[nH]c(=O)c(CN(Cc3nnnn3Cc3ccccc3)CC3CCCO3)cc2c1 (stereo unspecified) | -0.479
COC(=O)c1ccc(C2C(Oc3ccccc3C)C(=O)N2CCc2ccc(OC)c(OC)c2)cc1 (stereo unspecified) | -2.96
CCOC(=O)C1=C(CNC2CCCCC2)NC(=O)NC1c1cc(C)ccc1C (stereo unspecified) | -3.93 (active)
CC1(C)CC(=O)C2=C(C1)N=C1SCCC(=O)N1C2c1ccc(C(F)(F)F)cc1 (stereo unspecified) | -1.88
O=C(CN1CCCCCC1)N1c2ccccc2Sc2ccc(C(F)(F)F)cc21 | -4.47 (active)

Compound | B-score
CCN(CC)CCC(c1cc(OC)c(OC)c(OC)c1)c1c(OC)cc(OC)c2c(-c3ccccc3)cc(=O)oc12 (stereo unspecified) | -1.5
Clc1cccc(-c2nc3nc4ccccc4nc3n2Cc2ccco2)c1 | -2.21
COc1ccc2c(c1)CC[C@@H]1[C@@H]2CC[C@]2(C)C(=O)CC[C@@H]12 | -0.311
CCN1CCN(Cc2nc3c(c(=O)n(C)c(=O)n3C)n2CC(=O)c2ccccc2)CC1 | 0.531
COc1cc(/C=N/O)cc(Br)c1OS(=O)(=O)c1ccc(C)cc1 | -2.65
O=C(NC1CCCCC1)N1CCc2[nH]c3ccccc3c2C1 | -0.408
CC(C)(C)CN1C(=O)C(=O)NC[C@H]1Cc1cccc2ccccc12 | 0.844
C#CCCOC(=O)N1C2=NC(C(=O)OC)=C(C(=O)OC)[C@@H]3N(C)c4ccc(OC)cc4[C@]23C[C@H]1C(=O)OC | 0.061
C/C(=N\NS(=O)(=O)c1ccc(Br)cc1)c1cccs1 | -5.02 (active)
CCOc1ccc(C(=O)Nc2cc(OC)ccc2OC)cc1 | -0.483
COC(=O)COc1cccc2c(=O)n(CC(=O)NCCc3ccc(OC)c(OC)c3)ccc12 | 1.52
O=C(c1ccco1)N1CCN(C(=O)C2c3ccccc3Oc3ccccc32)CC1 | 0.29
COc1cccc(N(CC(=O)N2CCc3ccccc3C2)S(C)(=O)=O)c1 | 1.04
C=CCn1c(SCn2nnc3ccccc3c2=O)nnc1-c1ccc(Cl)cc1 | -1.02
C#CCOCCOCCOCCNc1nc(N2CCN(C(=O)[C@H](CCC(=O)O)n3cc(C(N)CO)nn3)CC2)nc(N2CCN(C(=O)[C@H](CCCCN)n3cc(C(N)CC(C)C)nn3)CC2)n1 (stereo partly specified) | -1.41
CN(C)CCNC(=O)Nc1cccc(Cl)c1Cl | 0.258
Cc1cc(C)cc(N(CC(=O)NCC2CCCO2)S(=O)(=O)c2c(C)noc2C)c1 (stereo unspecified) | 0.883
O=C(Nc1ncc2c(n1)-c1ccccc1OC2)c1ccc(Cl)cc1 | -4.5 (active)
Cn1cccc1Cc1nnc(SCC(=O)NCCc2ccccc2)n1-c1ccc(F)cc1 | -2.55
COC(C[C@@H](O)[C@H](C)[C@H](O)COCc1ccccc1)OC | 0.321
COc1ccc(CN2[C@@H](CC(=O)O)c3cc(F)ccc3S2(=O)=O)cc1 | -2.11
Oc1ccc2ccc3cccc[n+]3c2c1 | -10 (active)
O=C(/C=C/c1cccs1)c1cc(Cl)ccc1OC(=O)N1CCOCC1 | -1.17

Compound | B-score
COc1ccc(-c2cn(-c3ccc(C)cc3)c(=O)n2CC(=O)Nc2ccc(OC)c(OC)c2)cc1 | -1.46
Cc1cccc(NC(=S)NCc2ccc3[nH]c4c(c3c2)CCCC4)c1 | -3.54
CCOC(=O)c1c(NC(=O)C(C)Sc2c[nH]c3ccccc23)sc2c1CCC2 (stereo unspecified) | -0.96
CCCCNC(=S)NNC(=O)c1cc(C)on1 | 0.531
CC1CCN(C(NC(=O)c2ccco2)C(=O)c2ccccc2)CC1 (stereo unspecified) | -1.33
COc1cc2c(cc1O)[C@H](Cc1ccc(Oc3cc(C[C@@H]4NCCc5cc(OC)c(O)cc54)ccc3O)cc1)NCC2 | 0.142
NC(=O)CC[C@@H]1NC(=O)[C@@H]2CCCN2C(=O)c2cc([N+](=O)[O-])cc(F)c2NCCC[C@@H](C(N)=O)NC1=O | 0.224
CC(C)Nc1ncnc2c1nnn2Cc1ccccc1 | 0.849
CCCCNC(=O)C(=O)c1ccccc1NC(C)=O | 0.725
Cc1ccccc1NC(=O)CNc1ccccc1N1CCCCC1 | -8.5 (active)
O=C(N/N=C\c1cccc(Br)c1)c1ccccc1-n1cccc1 | -6.5 (active)
O=C(CNC(=O)Cc1ccccc1)NCC(=O)OCC(=O)c1ccccc1Cl | 0.107
CS(=O)(=O)n1nc(-c2ccccc2)nc1NCc1ccco1 | 0.406
C[C@@H]1CC[C@]2(O[C@@H](CCO)C[C@H](O)[C@H]2O)O1 | 0.111
Cc1cc(C)c2nc(NC(=O)c3ccc4c(c3)OCO4)sc2c1 | 0.981
CCCNC(=S)NC1CC2CCCC(C1)N2CC(C)C (stereo unspecified) | 1.82
CC(Sc1nc2c([nH]c3ccccc32)c(=O)n1C)c1ccccc1 (stereo unspecified) | 0.215
C#CCNC(=O)[C@H](Cc1ccc(C(=O)c2ccccc2)cc1)NC(=O)OC(C)(C)C | 0.229
CCCCC1=CC2=CC(=O)C(C)(OC(=O)CC)C(=O)C2=CN1CCCOC(C)C (stereo unspecified) | 0.761
COc1ccc(-c2nc3ccccc3n2CCC(C)C)cc1OC | -6.94 (active)
CCCCN1C(N)=NC[C@@H]1CC1CCCCC1 | 0.078
O=c1c(-c2ccccc2)coc2cc(O)ccc12 | 1.09
